The results in this text go back to PubChem BioAssay (NCATS).

Each structure is given as a SMILES string. Inconclusive results are not listed. The source made the active and inactive calls. The call rests on the fitted dose curve; in most records, active means well fitted inhibition curve with a large enough effect; inconclusive means small, poorly fitted or top-dose-only effect, or effect the other way; inactive means flat fitted curve, though single readings scatter. Where a SMILES comes first, the peptide text is derived from it. [ ]: non-standard residue; d: D form. pGlu = O=C1CC[C@@H](C(=O)O)N1; Thz = O=C(O)[C@@H]1CSCN1
On the % scale 0 is the no-effect control and ±100 the full control effect.

This experiment deals with ATP-dependent 6-phosphofructokinase (Trypanosoma brucei brucei) (UniProt O15648). Briefly: qHTS Assay to Find Inhibitors of T. brucei phosphofructokinase: hit validation (AID 492961).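 Further: luminescence reports ADP formed as PFK phosphorylates fructose-6-phosphate with ATP.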 The following applies: T. brucei PFK, ADP-Glo luminescence; series mostly up to 51.4 µM; activity change, negative = inhibition: at the top concentration. In short, it runs like this: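 Measures ADP output of PFK (1.25 nM) at 0.1 mM ATP, 0.5 mM F6P, pH 8.0 TEA buffer with 5 mM MgCl2. No-enzyme wells define full inhibition; uninhibited enzyme wells define zero.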
Chain of ATP-dependent 6-phosphofructokinase (Trypanosoma brucei brucei) (O15648 whole entry, looked up): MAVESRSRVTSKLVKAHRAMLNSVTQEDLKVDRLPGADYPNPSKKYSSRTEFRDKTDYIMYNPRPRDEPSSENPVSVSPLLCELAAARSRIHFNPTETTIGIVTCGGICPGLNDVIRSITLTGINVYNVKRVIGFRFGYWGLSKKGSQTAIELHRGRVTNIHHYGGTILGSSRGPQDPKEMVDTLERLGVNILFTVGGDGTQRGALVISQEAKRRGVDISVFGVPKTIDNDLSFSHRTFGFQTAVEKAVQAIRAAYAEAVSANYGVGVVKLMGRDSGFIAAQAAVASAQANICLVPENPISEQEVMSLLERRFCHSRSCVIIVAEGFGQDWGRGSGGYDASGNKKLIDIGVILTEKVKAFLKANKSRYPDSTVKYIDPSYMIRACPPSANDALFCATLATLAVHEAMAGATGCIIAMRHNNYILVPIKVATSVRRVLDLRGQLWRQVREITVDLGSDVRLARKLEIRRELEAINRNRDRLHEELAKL
As to `Cc1ccc(O)c(-n2nc3ccccc3n2)c1`, the “activity change, negative = inhibition” value is -7.09% (inactive). Regarding `CC1(C)C[C@@H]1C(=O)N/C(=C\CCCCSC[C@H](N)C(=O)O)C(=O)O`, the “activity change, negative = inhibition” value is 5.08% (inactive). On to `NC(=O)C(c1ccccc1)(c1ccccc1)[C@@H]1CCN(CCc2ccc3c(c2)CCO3)C1`, for which the “activity change, negative = inhibition” value is -4.95% (inactive).

For the molecule `C=CCN1C(=O)C(CC(C)C)NC1=S` (stereo not given), the outcome was inactive.

Take `COc1ccc(-c2cc(=S)ss2)cc1`: the “activity change, negative = inhibition” value was 0% (inactive). On the same count and under the same terms, next, `O=C(CCN1CCN(CCO)CC1)N1c2ccccc2Sc2ccc(C(F)(F)F)cc21`: 4.2% (inactive). Still for that read-out and setting: with `Cc1c(Nc2ncccc2C(=O)O)cccc1C(F)(F)F` the figure was 10% [at 24.3 µM] (inactive). As to `Cc1cc(O)c2ccccc2c1O`, the “activity change, negative = inhibition” value was 3.72% (inactive). For `CCCCCCOc1ccccc1C(N)=O`, the “activity change, negative = inhibition” value was -2.4% (inactive). Turning to `C=C(Nc1ccc(OCC)cc1)Nc1ccc(OCC)cc1`, the outcome was inactive. The same measure, in the same setting: next, `CN1[C@@H]2CC[C@H]1CC(OC(c1ccccc1)c1ccccc1)C2` (stereo not given in full): “inactive”.

Take `CCCCCCCCCCCC(=O)[O][Sn]([CH2]CCC)([CH2]CCC)[O]C(=O)CCCCCCCCCCC`: the “activity change, negative = inhibition” value is 15.8% (inactive). For `COc1cc2c3cc1Oc1cc(ccc1O)C[C@@H]1c4c(cc(OC)c(O)c4Oc4ccc(cc4)C[C@@H]3N(C)CC2)CC[N+]1(C)C`, the “activity change, negative = inhibition” value is 6.55% (inactive). `COc1cc(/C=C/C(=O)N2CCN(CC(=O)N3CCCC3)CC2)cc(OC)c1OC`: the “activity change, negative = inhibition” value was 0% (inactive). Same read-out and setting: with `CN1CCN(c2cc3c(nn2)Oc2ccccc2N3C)CC1` the figure was 2.12% (inactive); with `O=C1CN(/N=C/c2ccc([N+](=O)[O-])o2)C(=O)N1`, 8.55% (inactive). In the case of `CCCC(=O)OC[C@@H](OC(=O)CCC)[C@@H](OC(=O)CCC)[C@H](Cn1c2nc(=O)[nH]c(=O)c-2nc2cc(C)c(C)cc21)OC(=O)CCC`, the “activity change, negative = inhibition” value was -4.19% (inactive). Regarding `c1ccc2sc(SN3CCOCC3)nc2c1`, the “activity change, negative = inhibition” value is 0.798% (inactive).

For the molecule `C[S+](CC[C@H](N)C(=O)O)C[C@H]1O[C@@H](n2cnc3c(N)ncnc32)[C@H](O)[C@@H]1O` (stereo not given in full), the “activity change, negative = inhibition” value is -10.9% (inactive). Regarding `O=C(O)COc1ccc(C(=O)c2cccs2)c(Cl)c1Cl`, the molecule was classed as inactive. On to `CCCOC(=O)c1ccc(O)cc1`, for which the “activity change, negative = inhibition” value was 1.19% (inactive). With `c1ccc2sc(SSc3nc4ccccc4s3)nc2c1`, the “activity change, negative = inhibition” value is -13.3% (inactive). Turning to `Cc1[nH]cnc1CN1CCc2c(c3ccccc3n2C)C1=O`, the “activity change, negative = inhibition” value is -7.07% (inactive). As to `Nc1ccc(C(=O)O)c(O)c1`, the “activity change, negative = inhibition” value was 7.89% (inactive). On to `CCCCCCCCCCCCCCCC(=O)OC(C)C`, for which the “activity change, negative = inhibition” value was 0.827% (inactive). On the same count and under the same terms, with `CCCCC[C@H](O)/C=C/[C@@H]1[C@@H](C/C=C\CCCC(=O)O)[C@@H](O)C[C@H]1O` the figure was -2.95% (inactive). For `O=C1CN(/N=C/c2ccc(-c3ccc([N+](=O)[O-])cc3)o2)C(=O)N1`, the “activity change, negative = inhibition” value was 4.81% (inactive).

With `CCCCCCCCCCCCCCCCCC(=O)O`, the “activity change, negative = inhibition” value was 11.5% (inactive). With `Cc1ccc(C(=O)c2ccc(CC(=O)O)n2C)cc1`, the “activity change, negative = inhibition” value was -4.2% [at 24.3 µM] (inactive). As to `Nc1cc(-c2ccncc2)c[nH]c1=O`, the “activity change, negative = inhibition” value was 0.773% (inactive). On the same count and under the same terms, next, `O=C(OCc1ccccc1)c1ccccc1`: 0% (inactive). Same read-out and setting: with `O=C(/C=C/c1ccccc1)NCCO` the figure was -9.31% (inactive); with `CC(C(=O)O)c1ccc2c(c1)[nH]c1ccc(Cl)cc12` (stereo not given), 8.91% (inactive). For the molecule `O=C(O)Cc1ccc(-c2ccccc2)cc1`, the “activity change, negative = inhibition” value is -5.59% [at 24.3 µM] (inactive). On the same count and under the same terms, next, `O=C(Nc1ccc(C(=O)O)c(O)c1)c1ccccc1`: -4.09% (inactive); `CC1(C)S[C@@H]2[C@H](NC(=O)[C@H](NC(=O)N3CCN(S(C)(=O)=O)C3=O)c3ccccc3)C(=O)N2[C@H]1C(=O)O`: -4.57% (inactive); `Cc1nc2ccccc2n1Cc1ccc(Cl)cc1`: 0.365% (inactive). In the case of `CCCSc1ccc2nc(NC(=O)OC)[nH]c2c1`, the “activity change, negative = inhibition” value is 1.37% [at 24.3 µM] (inactive). On to `O=C1CC[C@@H](C(=O)N2CSC[C@H]2C(=O)O)N1` ([pGlu]-[Thz]-OH), for which the “activity change, negative = inhibition” value was -1.91% (inactive). With `O=C(O)[C@H](CC(=O)N1C[C@H]2CCCC[C@H]2C1)Cc1ccccc1`, the “activity change, negative = inhibition” value was 1.9% (inactive).
